High-throughput results from PubChem BioAssay.
This is a sample that favours compounds with a hit; in the whole collection about 2.6% have one here.
PRMT1 FP inh – PRMT1 (human) inhibition, primary screen. inhibition, % at 2.79 µM. AID 652257. 370,000 tested, 1.3% active. recombinant PRMT1, activity-based probe fluorescence polarization;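 active = inhibition above about 21% made by adding two undisclosed values, limit read from the data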
PME-1 inh – blocks human protein phosphatase methylesterase 1 | Q9Y570 | recombinant PME-1, FP-Rh probe fluorescence polarization | 320,000 tested, 0.53% active | inhibition, % at 5.9 µM;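 active = inhibition above the campaign mean of all compounds plus 3 SD, cut at about 26% in these data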;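 also: competitive labeling of PME-1 active site by serine hydrolase directed probe; 0% = PME-1 with DMSO and 100% = wells lacking PME-1 enzyme; inhibitors block probe labeling so polarization falls and inhibition rises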
Fam108B inh – counter-screen for RBBP9 inhibitors: inhibitors of mouse Fam108B; recombinant Fam108B, FP-Rh probe fluorescence polarization; inhibition, % at 9.51 µM; 300,000 tested, 0.33% active; AID 1947;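 active = inhibition above the screen mean inhibition plus 3 SD, computed separately per campaign, cut at about 18% in these data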;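 also: inhibitors lower polarization as less probe binds the enzyme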
SIAE primary – blocks human sialic acid acetylesterase | inhibition, % at 9.66 µM | AID 1053197 | 370,000 tested, 0.69% active | SIAE FP-Rh probe binding, fluorescence polarization | Q9HAT2;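 active = inhibition above a cutoff: mean of compounds within the control limits plus 3 SD of those, cut at about 17% in these data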;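 also: 0% = plate median of compound wells and 100% = probe without SIAE protein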
Target sequence (Q9HAT2 whole entry, looked up): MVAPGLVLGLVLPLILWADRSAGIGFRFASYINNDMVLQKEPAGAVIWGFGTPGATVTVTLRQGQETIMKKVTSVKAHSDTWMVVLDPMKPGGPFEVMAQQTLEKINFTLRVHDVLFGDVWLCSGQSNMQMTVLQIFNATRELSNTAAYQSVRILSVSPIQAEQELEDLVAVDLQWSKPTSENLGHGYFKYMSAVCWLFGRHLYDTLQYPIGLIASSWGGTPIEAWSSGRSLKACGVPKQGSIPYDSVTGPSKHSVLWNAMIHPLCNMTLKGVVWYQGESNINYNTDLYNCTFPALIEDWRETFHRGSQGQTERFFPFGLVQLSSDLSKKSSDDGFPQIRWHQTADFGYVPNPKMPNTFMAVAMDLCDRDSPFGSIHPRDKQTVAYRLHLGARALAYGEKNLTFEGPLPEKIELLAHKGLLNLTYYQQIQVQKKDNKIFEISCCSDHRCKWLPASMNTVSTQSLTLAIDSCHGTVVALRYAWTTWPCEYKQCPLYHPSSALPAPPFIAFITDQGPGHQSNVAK
TCR-CD3 inh – human TCR-CD3 binding inhibition. TAMRA-labeled TCR probe fluorescence, biochemical. inhibition, % at 9.4 µM. 360,000 tested, 0.37% active; in the data active = inhibition above about 19%;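 also: recombinant mutant TCR 2C K166C tagged with TAMRA read by polarization; 0% = receptor in buffer alone and 100% = receptor with positive control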
PAD4 FP inh – PAD4 (human) enzyme inhibition. 330,000 tested, 0.41% active. recombinant PAD4, RCA probe fluorescence polarization. Q9UM07. inhibition, % at 6.36 µM;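 active = percent inhibition above a cutoff equal to the mean of all tested compounds plus 3 SD, cut at about 15% in these data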;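 also: 0% = PAD4 with RCA probe and DMSO and 100% = probe without PAD4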
PRMT1 confirm – confirmation of human PRMT1 inhibitors. AID 687036. 3,300 tested, 42% active. inhibition, % at 2.79 µM. recombinant His-PRMT1, activity-based probe fluorescence polarization. shares compounds with PRMT1 FP inh;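 active = mean inhibition across replicates above the hit cutoff derived for the earlier primary screen, cut at about 22% in these data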
Starred values were filed as active, the others as inactive; . = no result given.

SMILES	PRMT1 FP inh	PME-1 inh	Fam108B inh	SIAE primary	TCR-CD3 inh	PAD4 FP inh	PRMT1 confirm
Cc1cccc(C(=O)Nc2nc3ncccn3c2-c2ccc(C(F)(F)F)cc2)c1	-2	.	.	8	.	.	.
O=C(NCCc1ccc(Cl)cc1)C(=O)c1c[nH]c2ccccc12	0	-7	-1	3	1	-1	.
CC[C@H](CCC(=O)N(c1ccccc1)c1ccccc1)c1ccc(C)cc1	-1	.	.	-2	.	.	.
CCC(C)NC(=O)CSc1ccc(NC(C)=O)cc1 (centres undefined)	7	0	-2	-4	-6	0	.
COc1cc(C=C2C(=O)C=CC2=O)ccc1O	91*	.	.	9	16	.	100*
Nn1c(SCc2cccc3ccccc23)nnc1-c1n[nH]c2c1CCC2	-9	.	.	0	.	.	.
COc1ccc(C(=O)NC(=O)CSc2nc3nc(C)cc(C)n3n2)cc1	27*	.	.	3	4	-2	2
Cc1ccccc1N1C(=O)CC(N2CCC(C(N)=O)CC2)C1=O (centres undefined)	73*	0	0	-1	-3	-1	-3
O=C(NC1CCCCCC1)c1ccc[nH]c1=S	49*	1	0	-5	-10	-3	4
CC(=O)Nc1nc(=O)c2ccccc2s1	44*	2	-4	12	1	4	33*
O=C(NCc1n[nH]c(=S)n1-c1cccc(C(F)(F)F)c1)c1ccc(S(=O)(=O)N2CCCC2)cc1	9	3	-1	0	-6	-2	.
Cc1cccc(OC(C)CCN2CCC(C(O)(c3ccccc3)c3ccccc3)CC2)c1 (centres undefined)	0	.	.	0	.	.	.
CCc1ccc(-c2cn(C3CCCCC3)c(=S)[nH]2)cc1	29*	8	8	4	-12	-2	15
C/C(=N\NC(=O)c1cccc(N/N=C(\C)c2ccco2)c1)c1ccco1	6	.	.	4	4	.	.
Cc1cc(C)cc(NC(=O)C2(C(=O)C3CC3)CC(c3ccccc3C(F)(F)F)=NO2)c1 (centres undefined)	-4	.	.	-1	.	.	.
CN1CCc2nc(SCC(=O)Nc3ccc(OC(F)(F)F)cc3)c(C#N)c(-c3cccs3)c2C1	40*	1	3	-9	3	-4	41*
CN1CCN(C(=S)c2ccc(N(C)C)cc2)CC1	43*	-2	-4	-1	2	-1	43*
CCOC(=O)[C@@]12CCCC=C1N(CCc1ccc(Cl)cc1)C(=O)[C@H]2CC(=O)N1CCSCC1	-3	.	.	7	.	.	.
O=[N+]([O-])c1ccc(Sc2cccc[n+]2[O-])c2nonc12	88*	.	.	-5	4	.	91*
Cn1cccc1/C=N/NC(=O)c1ccccn1	0	1	2	5	2	-4	.
CCC(=O)NCCn1c(C)cc2ccccc21	.	-5	1	.	.	-1	.
O=C(O)c1ccc2ncsc2c1	25*	1	1	2	-1	10	13
C[n+]1cccc(/C=N/Nc2nc(Cl)c(C#N)c(Cl)c2Cl)c1	49*	3	2	-3	-6	-3	0
CCCOc1ccc(-c2c(=O)n(O)c3ccccc3[n+]2[O-])cc1	32*	-8	-1	11	1	-4	5
C=CCn1c(Cc2cccs2)nnc1SCC(=O)Nc1ccc(OCc2ccccc2)cc1	0	.	.	-8	.	.	.
SMILES	PRMT1 FP inh	PME-1 inh	Fam108B inh	SIAE primary	TCR-CD3 inh	PAD4 FP inh	PRMT1 confirm
CCn1c(SCC(=O)N(C)c2c(N)n(Cc3ccccc3)c(=O)[nH]c2=O)nc2ccccc21	27*	2	5	1	-5	3	27*
O=C(CNC(=O)c1cccs1)NCC(=O)OCC(=O)c1ccc([N+](=O)[O-])cc1	70*	-7	-1	-3	-9	-6	41*
CN(C)c1ccc(Cn2c(=O)n(Cc3ccc(C(=O)NCC4COC4)cc3)c(=O)c3ccccc32)cc1	1	.	.	3	.	.	.
O=C(CSc1nc2c(c(C(F)(F)F)n1)CCc1ccccc1-2)NCc1ccco1	26*	0	-4	-10	-9	-4	3
O=C(Nc1ccc(Br)c(C(F)(F)F)c1)[C@@H]1CC=C[C@@H]2CCN(CC3CC3)C(=O)[C@@H]21	2	.	.	-3	.	.	.
CCCCCCC(=O)N(O)C1CC(=O)N(c2ccc(F)cc2)C1=O (centres undefined)	70*	-5	-8	-5	3	-10	97*
Cc1cc(C)cc(C(=O)OCCCN(C)C2CN(Cc3cn(Cc4ccccc4Cl)nn3)S(=O)(=O)C2)c1 (centres undefined)	2	.	.	3	.	.	.
CC1CCCCC12NC(=O)N(CC(=O)N(C)Cc1nc3ccccc3c(=O)[nH]1)C2=O (centres undefined)	-2	0	.	9	1	1	.
COCCN(CCOC)Cc1c(O)ccc2c1O/C(=C\c1ccco1)C2=O	31*	-12	2	5	-1	-2	27*
CC(C)(C)c1ccc(C(=O)N/C(=C\c2ccco2)C(=O)Nc2ccccc2C(=O)O)cc1	46*	-6	-7	-10	3	-1	1
O=C(NC1CCCCN(Cc2cccc(F)c2)C1=O)c1ccc(F)cc1 (centres undefined)	2	.	.	0	.	.	.
CCC(Sc1nc(-c2cccc(OC)c2)c(C#N)c(=O)[nH]1)C(=O)Nc1nnc(C(C)C)s1 (centres undefined)	4	1	-2	-6	-8	1	.
Cc1ccc(C(=O)Nc2ccc(C(=O)/C=C/c3cccs3)cc2)cc1	0	-9	0	-9	8	4	.
CCOc1ccccc1C(=O)N1CCC(Oc2cccnc2)CC1	2	.	.	3	.	.	.
O=C(Cn1nc(-c2ccccc2)ccc1=O)NCCc1cccc(F)c1	1	.	.	2	.	.	.
O=C(CSc1ccc(-c2ccco2)nn1)c1ccc(F)cc1	54*	4	4	5	9	0	13
CC(=O)Nc1c(O)nc(SCC(=O)Nc2c(C)cccc2C)[nH]c1=O	57*	1	-1	-5	7	0	25*
N=C1/C(=C\c2coc3ccccc3c2=O)C(=O)N=C2SC=CN12	36*	15	9	-7	-11	0	32*
C=CCOc1ccc(C2C(C(=O)c3cccs3)=C(O)C(=O)N2c2nnc(C)s2)cc1 (centres undefined)	41*	3	1	-9	3	-19	25*
CC(C)C(c1nnnn1Cc1ccc(F)cc1)N1CCN(c2ccc(O)cc2)CC1 (centres undefined)	28*	-7	-4	1	-6	-14	1
CCOC(=O)C1=NOC(C(=O)NCCO)(C(=O)C2CC2)C1 (centres undefined)	5	.	.	2	.	.	.
COc1cccc(NS(=O)(=O)c2ccc3c(c2)CCCN3C(C)=O)c1	5	-2	0	1	-1	2	.
